We go through one sequence from publication PMC7862700, “An all-to-all approach to the identification of sequence-specific readers for epigenetic DNA modifications on cytosine”.

Experiment in all cases: DAPPL (digital affinity profiling via proximity ligation, sequencing); 10 mM Tris-HCl pH 7.5, 50 mM NaCl, 1 mM DTT, 4% glycerol, room temperature, 30 min; GST-TFs on glutathione beads, 16-mer random dsDNA library, 0.1% formaldehyde crosslink after washing; high values mean tight binding
The target of one test is T1, FEV (Homo sapiens, UniProt Q99581 1-238).
T1 sequence: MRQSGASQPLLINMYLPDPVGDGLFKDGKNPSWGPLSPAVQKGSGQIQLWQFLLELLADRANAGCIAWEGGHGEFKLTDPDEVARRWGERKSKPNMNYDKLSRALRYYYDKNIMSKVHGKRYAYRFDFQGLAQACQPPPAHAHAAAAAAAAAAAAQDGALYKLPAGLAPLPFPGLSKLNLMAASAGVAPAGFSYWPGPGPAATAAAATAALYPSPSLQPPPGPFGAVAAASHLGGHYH
The conditions noted are these: protein: recombinant; tags: N-terminal GST; dsDNA, one strand shown. The procedure, abridged: (§1)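 Human transcription factors were made in yeast as GST fusions, captured on glutathione beads and barcoded with DNA. With a tag-only sample included, the pool was incubated with 200 nmole of a random double-stranded 16-mer DNA library in Tris/NaCl/DTT/glycerol buffer at room temperature for 30 min, then crosslinked with 0.1% formaldehyde after washing, ligated by proximity, amplified and sequenced. For binding signal, each hexamer's read frequency for a factor is divided by its frequency for the tag-only sample.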

The next test concerns the target ETV5 (Homo sapiens, UniProt P41161 1-510). Conditions: protein: recombinant; tags: N-terminal GST; dsDNA, one strand shown. The procedure, abridged:
as §1

The next test has as its target HSF1 (Homo sapiens, UniProt Q00613 1-529). The conditions noted are these: protein: recombinant; tags: N-terminal GST; chain copies: 3; dsDNA, one strand shown. The procedure, abridged:
as §1

The target of a further test is T2, SPIC (Homo sapiens, UniProt Q8N5J4 1-248).
T2 sequence: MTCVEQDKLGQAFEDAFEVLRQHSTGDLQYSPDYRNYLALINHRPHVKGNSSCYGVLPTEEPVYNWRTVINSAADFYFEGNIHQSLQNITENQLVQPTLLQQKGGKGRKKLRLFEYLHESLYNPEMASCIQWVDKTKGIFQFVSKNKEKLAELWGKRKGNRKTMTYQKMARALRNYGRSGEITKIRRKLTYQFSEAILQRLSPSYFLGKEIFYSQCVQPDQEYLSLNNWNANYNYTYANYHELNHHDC
The conditions noted are these: protein: recombinant; tags: N-terminal GST; dsDNA, one strand shown. The procedure, abridged:
as §1

In another test the target is ELF4 (Homo sapiens, UniProt Q99607 1-663). Conditions: protein: recombinant; tags: N-terminal GST; dsDNA, one strand shown. The procedure, abridged:
as §1

The target of the next test is T3, ELK4 (Homo sapiens, UniProt P28324-2 1-405).
T3 sequence: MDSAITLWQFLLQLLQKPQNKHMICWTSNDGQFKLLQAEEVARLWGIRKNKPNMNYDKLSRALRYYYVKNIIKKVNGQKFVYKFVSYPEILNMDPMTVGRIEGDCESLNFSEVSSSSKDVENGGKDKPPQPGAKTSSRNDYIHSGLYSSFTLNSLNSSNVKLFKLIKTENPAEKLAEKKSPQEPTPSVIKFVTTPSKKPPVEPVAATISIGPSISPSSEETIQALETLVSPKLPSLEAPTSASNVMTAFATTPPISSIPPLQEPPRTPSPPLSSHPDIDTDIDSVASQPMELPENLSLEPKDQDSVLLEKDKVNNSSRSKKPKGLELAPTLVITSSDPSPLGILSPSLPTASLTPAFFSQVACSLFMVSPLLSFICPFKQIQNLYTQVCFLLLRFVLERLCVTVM
Conditions: protein: recombinant; tags: N-terminal GST; dsDNA, one strand shown. The procedure, abridged: as §1

A further test deals with T4, ETV2 (Homo sapiens, UniProt O00321 1-342).
T4 sequence: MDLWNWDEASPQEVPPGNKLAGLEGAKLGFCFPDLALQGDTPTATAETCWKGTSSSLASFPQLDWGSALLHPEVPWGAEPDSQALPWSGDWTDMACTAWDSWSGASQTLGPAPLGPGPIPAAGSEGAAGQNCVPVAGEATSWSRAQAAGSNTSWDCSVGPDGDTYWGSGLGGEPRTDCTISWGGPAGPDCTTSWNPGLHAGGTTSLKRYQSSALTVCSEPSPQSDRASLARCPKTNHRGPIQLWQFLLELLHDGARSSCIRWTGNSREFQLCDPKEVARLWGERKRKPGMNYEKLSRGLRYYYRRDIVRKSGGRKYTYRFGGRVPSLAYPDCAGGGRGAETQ
Conditions: protein: recombinant; tags: N-terminal GST; dsDNA, one strand shown. The procedure, abridged: as §1

Another test deals with T5, ELF3 (Homo sapiens, UniProt P78545 1-371).
T5 sequence: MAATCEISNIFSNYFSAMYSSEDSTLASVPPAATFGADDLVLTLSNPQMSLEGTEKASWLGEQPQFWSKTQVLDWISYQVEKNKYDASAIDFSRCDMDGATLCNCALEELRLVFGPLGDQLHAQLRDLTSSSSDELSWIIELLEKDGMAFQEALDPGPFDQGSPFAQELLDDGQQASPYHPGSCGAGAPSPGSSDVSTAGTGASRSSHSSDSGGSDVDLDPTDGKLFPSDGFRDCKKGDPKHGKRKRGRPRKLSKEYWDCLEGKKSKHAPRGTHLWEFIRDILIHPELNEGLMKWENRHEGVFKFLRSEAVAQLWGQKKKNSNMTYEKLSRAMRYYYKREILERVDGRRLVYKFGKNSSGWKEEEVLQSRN
Conditions: protein: recombinant; tags: N-terminal GST; dsDNA, one strand shown. The procedure, abridged: as §1

The next test concerns the target CRX (Homo sapiens, UniProt O43186 1-299). Conditions: protein: recombinant; tags: N-terminal GST; dsDNA, one strand shown. The procedure, abridged: as §1
The next test deals with ETV1 (Homo sapiens, UniProt P50549 1-477). Conditions: protein: recombinant; tags: N-terminal GST; dsDNA, one strand shown. The procedure, abridged:
as §1

The next test concerns the target T6, ERF (Homo sapiens, UniProt P50548 1-548).
T6 sequence: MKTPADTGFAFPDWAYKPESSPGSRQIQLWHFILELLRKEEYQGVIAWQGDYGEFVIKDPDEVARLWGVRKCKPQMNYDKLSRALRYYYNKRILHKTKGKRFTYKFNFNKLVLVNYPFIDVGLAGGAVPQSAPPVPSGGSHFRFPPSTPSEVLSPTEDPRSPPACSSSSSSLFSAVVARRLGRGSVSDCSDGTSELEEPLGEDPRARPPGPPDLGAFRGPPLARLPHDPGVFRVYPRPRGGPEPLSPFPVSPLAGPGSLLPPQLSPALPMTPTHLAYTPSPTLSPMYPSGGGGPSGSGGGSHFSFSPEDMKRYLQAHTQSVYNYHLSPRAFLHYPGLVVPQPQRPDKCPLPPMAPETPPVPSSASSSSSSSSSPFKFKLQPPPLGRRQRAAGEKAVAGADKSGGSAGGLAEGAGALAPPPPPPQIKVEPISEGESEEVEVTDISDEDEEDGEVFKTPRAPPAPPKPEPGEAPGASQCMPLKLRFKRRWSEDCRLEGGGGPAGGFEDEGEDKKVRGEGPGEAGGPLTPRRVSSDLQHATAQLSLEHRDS
Conditions: protein: recombinant; tags: N-terminal GST; dsDNA, one strand shown. The procedure, abridged:
as §1

In another test the target is T7, ETV3L (Homo sapiens, UniProt Q6ZN32 1-361).
T7 sequence: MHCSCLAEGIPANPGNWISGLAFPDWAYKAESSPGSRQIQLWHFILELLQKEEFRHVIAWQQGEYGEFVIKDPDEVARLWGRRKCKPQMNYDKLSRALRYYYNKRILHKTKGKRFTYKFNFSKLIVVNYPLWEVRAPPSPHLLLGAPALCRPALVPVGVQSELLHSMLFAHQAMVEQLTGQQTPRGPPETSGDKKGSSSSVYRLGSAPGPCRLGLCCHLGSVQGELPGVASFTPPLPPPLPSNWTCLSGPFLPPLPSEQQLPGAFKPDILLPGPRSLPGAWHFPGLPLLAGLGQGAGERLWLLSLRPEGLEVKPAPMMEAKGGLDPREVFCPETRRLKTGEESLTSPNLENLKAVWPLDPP
Conditions: protein: recombinant; tags: N-terminal GST; dsDNA, one strand shown. The procedure, abridged: as §1

A further test concerns the target T8, ETS2 (Homo sapiens, UniProt P15036 1-469).
T8 sequence: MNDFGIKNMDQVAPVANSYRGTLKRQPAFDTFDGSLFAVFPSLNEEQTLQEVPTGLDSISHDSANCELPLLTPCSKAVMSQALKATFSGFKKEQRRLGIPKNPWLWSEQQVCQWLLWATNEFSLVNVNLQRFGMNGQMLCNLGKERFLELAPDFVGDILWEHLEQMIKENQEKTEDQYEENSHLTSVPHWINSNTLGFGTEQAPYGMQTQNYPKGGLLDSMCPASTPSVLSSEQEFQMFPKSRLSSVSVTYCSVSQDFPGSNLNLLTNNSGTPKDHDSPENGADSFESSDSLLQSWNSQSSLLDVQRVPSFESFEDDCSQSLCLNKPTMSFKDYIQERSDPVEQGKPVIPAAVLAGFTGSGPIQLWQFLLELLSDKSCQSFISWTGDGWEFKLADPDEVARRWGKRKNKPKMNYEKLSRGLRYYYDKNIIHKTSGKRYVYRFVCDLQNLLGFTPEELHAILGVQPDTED
The conditions noted are these: protein: recombinant; tags: N-terminal GST; dsDNA, one strand shown. The procedure, abridged: as §1

Another test concerns the target T9, SPDEF (Homo sapiens, UniProt O95238 1-335).
T9 sequence: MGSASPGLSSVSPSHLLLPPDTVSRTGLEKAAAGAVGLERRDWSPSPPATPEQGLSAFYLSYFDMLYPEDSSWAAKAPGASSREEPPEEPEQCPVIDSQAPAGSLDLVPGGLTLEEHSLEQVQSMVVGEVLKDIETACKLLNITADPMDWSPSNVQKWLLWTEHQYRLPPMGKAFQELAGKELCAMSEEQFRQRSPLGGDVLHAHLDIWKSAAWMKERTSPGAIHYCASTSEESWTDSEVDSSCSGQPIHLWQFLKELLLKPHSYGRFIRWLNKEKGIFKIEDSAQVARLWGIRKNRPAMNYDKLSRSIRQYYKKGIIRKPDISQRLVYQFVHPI
The conditions noted are these: protein: recombinant; tags: N-terminal GST; dsDNA, one strand shown. The procedure, abridged: as §1

A further test has as its target T10, ETV7 (Homo sapiens, UniProt Q9Y603 1-341).
T10 sequence: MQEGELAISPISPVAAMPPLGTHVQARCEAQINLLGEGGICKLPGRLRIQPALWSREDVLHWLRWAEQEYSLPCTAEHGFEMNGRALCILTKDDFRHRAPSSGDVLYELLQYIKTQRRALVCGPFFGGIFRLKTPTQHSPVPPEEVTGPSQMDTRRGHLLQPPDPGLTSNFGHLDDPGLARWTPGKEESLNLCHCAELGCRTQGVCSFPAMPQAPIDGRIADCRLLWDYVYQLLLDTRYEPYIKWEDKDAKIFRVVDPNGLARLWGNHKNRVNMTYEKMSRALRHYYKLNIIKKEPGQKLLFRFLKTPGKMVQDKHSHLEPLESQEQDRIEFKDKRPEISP
Conditions: protein: recombinant; tags: N-terminal GST; dsDNA, one strand shown. The procedure, abridged:
as §1

A further test has as its target T11, ELF5 (Homo sapiens, UniProt Q9UKW6-2 1-255).
T11 sequence: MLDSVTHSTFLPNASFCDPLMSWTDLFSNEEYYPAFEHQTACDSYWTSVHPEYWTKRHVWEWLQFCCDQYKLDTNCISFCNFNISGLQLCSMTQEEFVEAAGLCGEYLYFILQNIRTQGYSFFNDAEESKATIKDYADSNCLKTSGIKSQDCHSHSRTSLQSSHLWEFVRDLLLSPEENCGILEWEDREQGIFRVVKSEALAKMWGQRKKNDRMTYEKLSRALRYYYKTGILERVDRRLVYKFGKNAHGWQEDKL
The conditions noted are these: protein: recombinant; tags: N-terminal GST; dsDNA, one strand shown. The procedure, abridged: as §1

The next test addresses T12, ETV3 (Homo sapiens, UniProt P41162-2 1-143).
T12 sequence: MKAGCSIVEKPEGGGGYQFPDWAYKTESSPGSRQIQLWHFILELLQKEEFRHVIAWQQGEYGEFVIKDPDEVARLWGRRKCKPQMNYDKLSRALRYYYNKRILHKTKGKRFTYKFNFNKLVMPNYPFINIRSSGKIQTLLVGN
The conditions noted are these: protein: recombinant; tags: N-terminal GST; dsDNA, one strand shown. The procedure, abridged:
as §1

A further test concerns the target ETV6 (Homo sapiens, UniProt P41212 1-452). Conditions: protein: recombinant; tags: N-terminal GST; dsDNA, one strand shown. The procedure, abridged:
as §1

Sequence of ETV5 (P41161 whole entry): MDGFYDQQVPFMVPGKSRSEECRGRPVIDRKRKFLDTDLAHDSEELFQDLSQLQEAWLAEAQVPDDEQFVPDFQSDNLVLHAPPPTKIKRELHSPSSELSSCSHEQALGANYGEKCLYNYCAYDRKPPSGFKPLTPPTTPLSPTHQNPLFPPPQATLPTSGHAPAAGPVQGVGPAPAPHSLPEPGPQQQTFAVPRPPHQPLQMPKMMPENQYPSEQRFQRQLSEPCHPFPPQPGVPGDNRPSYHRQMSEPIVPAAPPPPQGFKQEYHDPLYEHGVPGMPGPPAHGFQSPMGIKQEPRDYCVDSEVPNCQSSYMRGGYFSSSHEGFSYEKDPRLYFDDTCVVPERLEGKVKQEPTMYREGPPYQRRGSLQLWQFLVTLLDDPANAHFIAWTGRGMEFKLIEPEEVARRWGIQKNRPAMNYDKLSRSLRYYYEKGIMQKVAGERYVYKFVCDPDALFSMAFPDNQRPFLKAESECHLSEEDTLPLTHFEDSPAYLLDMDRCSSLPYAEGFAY
Sequence of ETV1 (P50549 whole entry): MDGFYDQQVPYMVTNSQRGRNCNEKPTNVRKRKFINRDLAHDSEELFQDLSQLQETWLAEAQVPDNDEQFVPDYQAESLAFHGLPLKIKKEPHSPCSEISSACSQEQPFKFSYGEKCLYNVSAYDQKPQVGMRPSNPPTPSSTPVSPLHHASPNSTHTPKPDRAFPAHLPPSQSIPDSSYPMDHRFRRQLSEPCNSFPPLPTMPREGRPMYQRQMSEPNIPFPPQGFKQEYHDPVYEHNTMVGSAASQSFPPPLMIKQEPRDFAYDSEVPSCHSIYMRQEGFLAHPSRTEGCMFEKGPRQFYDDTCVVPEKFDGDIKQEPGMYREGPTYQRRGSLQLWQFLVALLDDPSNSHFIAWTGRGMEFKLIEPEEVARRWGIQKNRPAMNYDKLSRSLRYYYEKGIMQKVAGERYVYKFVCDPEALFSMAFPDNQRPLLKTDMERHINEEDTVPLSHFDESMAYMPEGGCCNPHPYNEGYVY
Sequence of ETV6 (P41212 whole entry): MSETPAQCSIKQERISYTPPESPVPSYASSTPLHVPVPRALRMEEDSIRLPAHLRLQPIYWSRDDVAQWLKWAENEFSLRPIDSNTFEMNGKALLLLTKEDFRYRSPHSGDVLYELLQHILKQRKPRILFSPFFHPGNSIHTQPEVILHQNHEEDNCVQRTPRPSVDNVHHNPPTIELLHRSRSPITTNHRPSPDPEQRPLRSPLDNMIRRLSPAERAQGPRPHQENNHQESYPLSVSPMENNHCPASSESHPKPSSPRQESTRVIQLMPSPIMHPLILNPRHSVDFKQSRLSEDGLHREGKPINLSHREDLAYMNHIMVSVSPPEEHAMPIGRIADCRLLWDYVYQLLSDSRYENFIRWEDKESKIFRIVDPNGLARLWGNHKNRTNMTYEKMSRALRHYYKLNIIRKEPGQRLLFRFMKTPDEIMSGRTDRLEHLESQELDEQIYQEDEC
Sequence of HSF1 (Q00613 whole entry): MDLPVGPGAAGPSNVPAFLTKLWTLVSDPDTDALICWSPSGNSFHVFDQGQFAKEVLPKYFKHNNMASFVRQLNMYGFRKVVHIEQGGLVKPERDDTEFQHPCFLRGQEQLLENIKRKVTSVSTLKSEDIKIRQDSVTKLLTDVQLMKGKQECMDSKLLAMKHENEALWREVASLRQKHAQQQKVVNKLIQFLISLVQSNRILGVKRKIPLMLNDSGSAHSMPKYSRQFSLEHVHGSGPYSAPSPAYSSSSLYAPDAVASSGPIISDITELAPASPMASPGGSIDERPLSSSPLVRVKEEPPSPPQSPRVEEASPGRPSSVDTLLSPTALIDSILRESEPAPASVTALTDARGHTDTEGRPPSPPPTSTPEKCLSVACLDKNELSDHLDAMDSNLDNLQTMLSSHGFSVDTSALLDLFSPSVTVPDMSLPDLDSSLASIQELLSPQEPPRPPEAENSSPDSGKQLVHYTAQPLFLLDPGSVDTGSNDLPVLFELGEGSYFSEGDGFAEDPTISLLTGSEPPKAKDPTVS
Sequence of ELF4 (Q99607 whole entry): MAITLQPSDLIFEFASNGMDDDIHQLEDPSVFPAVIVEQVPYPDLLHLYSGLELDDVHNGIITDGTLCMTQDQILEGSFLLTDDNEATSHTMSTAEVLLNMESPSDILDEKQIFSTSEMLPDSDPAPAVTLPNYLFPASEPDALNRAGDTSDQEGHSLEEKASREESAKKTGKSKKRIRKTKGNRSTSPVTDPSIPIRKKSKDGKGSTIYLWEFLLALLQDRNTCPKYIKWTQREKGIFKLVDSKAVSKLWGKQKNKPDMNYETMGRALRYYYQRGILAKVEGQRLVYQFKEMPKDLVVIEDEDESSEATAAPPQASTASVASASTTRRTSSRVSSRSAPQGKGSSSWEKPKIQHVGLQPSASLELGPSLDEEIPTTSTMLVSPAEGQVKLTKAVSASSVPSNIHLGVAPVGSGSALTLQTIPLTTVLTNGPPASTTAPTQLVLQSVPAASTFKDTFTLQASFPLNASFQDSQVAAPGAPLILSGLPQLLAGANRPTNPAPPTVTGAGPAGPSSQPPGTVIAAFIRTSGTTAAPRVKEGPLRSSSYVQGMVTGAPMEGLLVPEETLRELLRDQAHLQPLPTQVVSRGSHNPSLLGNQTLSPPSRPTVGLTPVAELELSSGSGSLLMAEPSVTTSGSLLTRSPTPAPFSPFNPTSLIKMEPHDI
Sequence of CRX (O43186 whole entry): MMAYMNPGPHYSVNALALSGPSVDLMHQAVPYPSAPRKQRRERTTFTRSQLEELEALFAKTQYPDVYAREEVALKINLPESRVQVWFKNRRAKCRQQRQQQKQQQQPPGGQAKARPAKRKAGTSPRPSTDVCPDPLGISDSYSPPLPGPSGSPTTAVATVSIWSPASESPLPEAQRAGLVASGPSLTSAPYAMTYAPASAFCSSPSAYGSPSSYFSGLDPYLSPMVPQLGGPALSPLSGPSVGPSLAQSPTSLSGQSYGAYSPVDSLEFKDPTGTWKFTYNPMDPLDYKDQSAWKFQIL

Consider TAATTA, for which the binding signal with FEV is 1.22 fold enrichment (6-mer frequency, TF over GST control); with ETV5 it was 1.31 fold enrichment (6-mer frequency, TF over GST control); in the test with HSF1 it was 1.81 fold enrichment (6-mer frequency, TF over GST control); with SPIC, 1.4 fold enrichment (6-mer frequency, TF over GST control); in the test with ELF4, 1.23 fold enrichment (6-mer frequency, TF over GST control); with ELK4 it was 1.17 fold enrichment (6-mer frequency, TF over GST control). Besides, the binding signal with ETV2 was 1.35 fold enrichment (6-mer frequency, TF over GST control); with ELF3, 1.3 fold enrichment (6-mer frequency, TF over GST control); with CRX, 2.74 fold enrichment (6-mer frequency, TF over GST control); in the test with ETV1 it was 1.33 fold enrichment (6-mer frequency, TF over GST control); with ERF, 1.24 fold enrichment (6-mer frequency, TF over GST control); with ETV3L, 1.23 fold enrichment (6-mer frequency, TF over GST control). In addition, the binding signal is 1.34 fold enrichment (6-mer frequency, TF over GST control) in the test with ETS2; 1.24 fold enrichment (6-mer frequency, TF over GST control) with SPDEF; 1.35 fold enrichment (6-mer frequency, TF over GST control) in the test with ETV7; 1.2 fold enrichment (6-mer frequency, TF over GST control) in the test with ELF5; 1.19 fold enrichment (6-mer frequency, TF over GST control) in the test with ETV3; 1.36 fold enrichment (6-mer frequency, TF over GST control) with ETV6.
